# Measured values as given in PubChem BioAssay AID2314 (National Center for Advancing Translational Sciences (NCATS), 2010).
# Where “and” joins values, the source holds several entries; their conditions need not be identical. Equal values may be shown once. The campaign covered roughly 300,000 compounds. About 37,000 (12%) were called active. Cut-off read from the data, not from the text of the source: active = max response mostly above about 13% (no sharp cut-off); inactive = mostly below about 14%. The sample as a whole holds a higher share of actives than the screen did.
# Assay: Cycloheximide Counterscreen for Small Molecule Inhibitors of Shiga Toxin; note: read at 38.3 µM for the half of the compounds with a filed dose; 0% is about no effect
# Details: cell reporter, cycloheximide protein synthesis inhibition counterscreen; active compounds read high
row,SMILES,max response
1,O=C(COc1ccc2ccc(=O)oc2c1)NCC(O)c1ccccc1 (stereo unspecified),-10.7% (inactive)
2,O=c1c(-c2ccc(Cl)cc2)[n+]([O-])c2ccccc2n1OCc1nc2ccccc2[nH]1,24.8% (active)
3,Fc1ccc(-n2c(Cc3ccccc3)nnc2SCc2nc(-c3ccc(Cl)cc3)no2)cc1,-3.26% (inactive)
4,COc1ccc(N(C)C(=O)CCS(=O)(=O)c2cccc3nsnc23)cc1,3.71% (inactive)
5,COc1ccc(CN(C)C(C)C(=O)NC2CCCc3ccccc32)cc1 (stereo unspecified),4.63% (inactive)
6,O=C1c2ccccc2C(=O)c2c1cccc2N1CCN(CCO)CC1,28.2% (active)
7,CCOC(=O)c1c(NC(=O)c2ccc(N3CCOCC3)c([N+](=O)[O-])c2)sc(C)c1C,1.25% (inactive)
8,Cc1cc(C)c2nc(N3CCC(C(=O)NCCN4CCOCC4)CC3)sc2c1,-2.32% (inactive)
9,Cc1nc(C(=O)Nc2ccc(Cl)cc2)sc1C1(C)CC(c2ccccc2)=NO1 (stereo unspecified),9.03% (inactive)
10,O=C(NCCCNc1ccc([N+](=O)[O-])cc1Cl)c1ccccc1F,11.2% (inactive)
11,COCCn1cnc2c1c(=O)n(CC(=O)NN)c(=O)n2Cc1ccccc1,-14.6% (inactive)
12,CCN1C(=NCCc2cccnc2)N[C@@H](c2ccccc2)C(C(=O)OC)=C1C,1.37% (inactive) and -1.46% (inactive)
13,COc1ccc(-c2cn(-c3ccc(C)cc3)c(=O)n2CC(=O)Nc2ccc(OC)c(OC)c2)cc1,12.3% (inactive)
14,O=C(Nc1nnc(SCc2ccccc2Cl)s1)c1cccc([N+](=O)[O-])c1,-4.31% (inactive)
15,O=S(=O)(Cc1cc(Cl)nc(-c2cccnc2)n1)c1ccccc1,-0.203% (inactive)
16,CCn1c(SCC(=O)Nc2ccc(Br)cc2)nc2sc3c(c2c1=O)CCN(C)C3,9.46% (inactive)
17,Clc1ccc2nc(CSc3ccccc3)cn2c1,26.2% (active)
18,CCn1ccnc1CNC(=O)CC1C(=O)NCCN1CCCc1ccccc1 (stereo unspecified),-2.05% (inactive)
19,COC(=O)c1ccc(OCC(=O)NC(C)(C)C)cc1,31.4% (active)
20,NC(N)=Nc1nc2ccc(Br)cc2c(=O)[nH]1,1.64% (inactive)
21,N#CCSc1nc(-c2ccccc2)nc2ccc(F)cc12,-2.28% (inactive)
22,Cc1c(Cl)c([N+](=O)[O-])nn1Cc1ccc(C(=O)N/N=C\c2cc(Cl)ccc2O)o1,9.36% (inactive)
23,Cc1ccc(NC(=O)N2CCC(O)(c3cccnc3)CC2)cc1,-0.6% (inactive)
24,Cc1cc(Oc2ccc(Cl)cc2)nc(SCC(=O)c2ccccc2)n1,0.695% (inactive)
25,CC1(C)CC(=O)CC2(C1)NCC(c1ccccc1Cl)c1c2[nH]c2ccccc12 (stereo unspecified),2.51% (inactive)
26,Cc1cc(NC(=O)CCC2COc3ccccc3O2)no1 (stereo unspecified),14.1% (active)
